In PubChem BioAssay:
For some assays here: Measured potencies and affinities stand elsewhere. The source made the active and inactive calls. Unless noted, how the calls were made is not given here.

Assays:
[1] = antimalarial activity against Dd2 strain (AID 2302;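 active means growth inhibition above 50% at the single 2 µM test dose, taken to imply half-maximal potency below 2 µM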;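 further: 0% = DMSO untreated growth and 100% = chloroquine plus artemisinin killed control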); conditions: P. falciparum Dd2 in RBCs, LDH growth readout, 72 h; at 2 µM; stronger effect = higher value
[2] = HepG2 cytotoxicity, primary screen, cytotoxicity control for P. falciparum antimalarial project, cell-based, ATP luminescence (AID 2303;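 active means inhibition above 50%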;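 further: 0% = DMSO wells and 100% = digitonin-killed cells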); conditions: HepG2 viability, 24-48 h, at 10 µM, stronger effect = higher value
[3] = target: L-lactate dehydrogenase (Plasmodium falciparum (isolate CDC / Honduras)) (UniProt Q27743); experiment: PfLDH activity inhibition – cell lysate, 3D7 strain, counter-screen for P. falciparum growth inhibition project (AID 2304);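 further: 0% = vehicle and 100% = reference inhibitor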; conditions: P. falciparum 3D7 crude extract, LDH APAD/NBT absorbance; at 2 µM; stronger effect = higher value
L-lactate dehydrogenase (Plasmodium falciparum (isolate CDC / Honduras)), sequence (Q27743 whole entry, looked up): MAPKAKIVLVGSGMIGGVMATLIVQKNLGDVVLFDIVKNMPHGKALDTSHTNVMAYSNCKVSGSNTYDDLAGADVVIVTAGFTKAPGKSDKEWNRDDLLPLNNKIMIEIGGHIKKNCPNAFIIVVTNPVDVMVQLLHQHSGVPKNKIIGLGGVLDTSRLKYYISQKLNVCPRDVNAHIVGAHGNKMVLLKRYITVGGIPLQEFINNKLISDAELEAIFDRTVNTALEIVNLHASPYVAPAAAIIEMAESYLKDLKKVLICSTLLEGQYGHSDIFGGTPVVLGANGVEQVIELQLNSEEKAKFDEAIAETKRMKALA

[4] = inhibition of 3D7 malaria parasite growth – strain 3D7 (AID 2306);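 further: 0% = DMSO wells and 100% = chloroquine plus artemisinin control wells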; conditions: P. falciparum 3D7 erythrocytic growth, LDH absorbance, 72 h; at 2 µM; stronger effect = higher value
[5] = target: Calcium-dependent protein kinase 1 (Plasmodium falciparum (isolate 3D7)) (UniProt P62344); experiment: PfCDPK1 kinase inhibitors, biochemical, TCAMS library (AID 1159585; cut-off not given, nearly all actives have IC50 up to about 0.98 µM;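 further: inhibitors leave more ATP so luminescence rises with inhibition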); conditions: recombinant PfCDPK1, Kinase-Glo ATP depletion luminescence
Calcium-dependent protein kinase 1 (Plasmodium falciparum (isolate 3D7)), sequence (P62344 whole entry, looked up): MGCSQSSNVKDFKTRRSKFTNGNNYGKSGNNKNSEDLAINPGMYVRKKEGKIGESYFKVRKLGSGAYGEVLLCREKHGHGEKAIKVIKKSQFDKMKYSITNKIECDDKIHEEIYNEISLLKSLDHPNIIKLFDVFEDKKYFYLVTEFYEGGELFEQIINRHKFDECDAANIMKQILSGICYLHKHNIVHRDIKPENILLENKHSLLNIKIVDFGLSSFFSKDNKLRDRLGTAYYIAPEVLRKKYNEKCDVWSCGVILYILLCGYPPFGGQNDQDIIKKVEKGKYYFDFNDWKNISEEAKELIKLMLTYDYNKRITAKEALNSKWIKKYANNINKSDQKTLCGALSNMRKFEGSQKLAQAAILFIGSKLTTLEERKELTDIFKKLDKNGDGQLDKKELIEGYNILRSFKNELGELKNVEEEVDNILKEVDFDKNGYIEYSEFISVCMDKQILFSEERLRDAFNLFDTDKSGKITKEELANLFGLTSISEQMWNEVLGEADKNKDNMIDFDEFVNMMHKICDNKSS

[6] = target: Plasmodium falciparum protein kinase 6 (PK6, PF3D7_1337100) (UniProt Q8IDW1); experiment: PfPK6 kinase inhibitors, biochemical, TCAMS library (AID 1159586); conditions: recombinant PfPK6, Kinase-Glo ATP depletion luminescence
Plasmodium falciparum protein kinase 6 (PK6, PF3D7_1337100), sequence (Q8IDW1 1-305): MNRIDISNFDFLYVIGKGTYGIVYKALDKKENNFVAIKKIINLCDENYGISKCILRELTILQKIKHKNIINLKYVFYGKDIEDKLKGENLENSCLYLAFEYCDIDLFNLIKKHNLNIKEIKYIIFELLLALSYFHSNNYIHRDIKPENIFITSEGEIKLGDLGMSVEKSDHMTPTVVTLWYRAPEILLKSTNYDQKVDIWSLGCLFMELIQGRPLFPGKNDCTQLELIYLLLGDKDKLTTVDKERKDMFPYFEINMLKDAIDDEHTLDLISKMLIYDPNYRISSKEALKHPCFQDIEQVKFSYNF

[7] = target: Protein kinase 7 (PK7), Plasmodium falciparum 3D7 (PF3D7_0213400) (UniProt Q7YTF7); experiment: inhibition of Plasmodium PK7 catalytic activity – biochemical, TCAMS antimalarial set, Kinase-Glo luminescence (AID 1159587); conditions: recombinant PfPK7, Kinase-Glo ATP depletion luminescence
Protein kinase 7 (PK7), Plasmodium falciparum 3D7 (PF3D7_0213400), sequence (Q7YTF7 1-343): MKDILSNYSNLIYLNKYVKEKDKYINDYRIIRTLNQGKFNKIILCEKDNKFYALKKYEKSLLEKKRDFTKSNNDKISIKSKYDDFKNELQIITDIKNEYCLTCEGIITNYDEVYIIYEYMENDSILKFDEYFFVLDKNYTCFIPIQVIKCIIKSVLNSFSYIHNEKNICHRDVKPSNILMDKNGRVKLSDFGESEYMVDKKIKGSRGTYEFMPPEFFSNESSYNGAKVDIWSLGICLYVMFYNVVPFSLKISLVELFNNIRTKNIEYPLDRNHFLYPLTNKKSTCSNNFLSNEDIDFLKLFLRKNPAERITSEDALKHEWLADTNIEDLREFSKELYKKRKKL

[8] = target: Calcium-dependent protein kinase 4 (Plasmodium falciparum (isolate 3D7)) (UniProt Q8IBS5); experiment: PfCDPK4 kinase inhibitors, biochemical, TCAMS library (AID 1159588; cut-off not given, nearly all actives have IC50 up to about 0.91 µM); conditions: recombinant PfCDPK4, Kinase-Glo ATP depletion luminescence
Calcium-dependent protein kinase 4 (Plasmodium falciparum (isolate 3D7)), sequence (Q8IBS5 whole entry, looked up): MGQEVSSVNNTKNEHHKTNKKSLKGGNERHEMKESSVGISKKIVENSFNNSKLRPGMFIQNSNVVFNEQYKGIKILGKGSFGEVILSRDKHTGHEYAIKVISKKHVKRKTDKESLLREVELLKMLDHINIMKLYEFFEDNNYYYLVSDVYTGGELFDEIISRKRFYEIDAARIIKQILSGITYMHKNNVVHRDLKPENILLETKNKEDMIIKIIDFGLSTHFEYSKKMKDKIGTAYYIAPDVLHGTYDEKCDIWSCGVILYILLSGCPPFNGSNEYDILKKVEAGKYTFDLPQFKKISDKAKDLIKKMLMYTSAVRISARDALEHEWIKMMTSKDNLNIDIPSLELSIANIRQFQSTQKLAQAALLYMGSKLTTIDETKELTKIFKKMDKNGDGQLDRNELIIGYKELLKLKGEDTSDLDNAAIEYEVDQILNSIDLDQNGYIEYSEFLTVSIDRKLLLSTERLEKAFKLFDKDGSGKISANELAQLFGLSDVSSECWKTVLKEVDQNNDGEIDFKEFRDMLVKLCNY

Cc1cc(CN2CCCN(c3ccc4c(c3)CCN(Cc3ccc(-c5ncc[nH]5)cc3)CC4)CC2)n(C)n1
inactive: growth inhibition [1] 8% | inhibition [2] 5% | inhibition [3] 5% | outcome [5] | outcome [6] | outcome [7] | outcome [8]
active: growth inhibition [4] 86%

CC(C)(C)N1CCC(N(Cc2ccc(-c3ccc(C(F)(F)F)cc3)cc2)C(=O)Cn2c(CCc3cccc(F)c3F)nc(=O)c3cccnc32)CC1
inactive: inhibition [3] 3% | outcome [5] | outcome [6] | outcome [7] | outcome [8]
active: growth inhibition [1] 53% | inhibition [2] 94% | growth inhibition [4] 100%

OC(CNCc1ccccc1Oc1ccccc1)c1cc(Br)cs1 (stereo not given)
active: growth inhibition [1] 79% | growth inhibition [4] 94%
inactive: inhibition [2] -13% | inhibition [3] -4% | outcome [5] | outcome [6] | outcome [7] | outcome [8]

CC(=O)N(C)c1ccc(C(=O)Nc2cccc(-c3cccc(-c4nc5c(C)cccc5[nH]4)c3)c2)cc1
inactive: growth inhibition [1] 30% | inhibition [2] 11% | inhibition [3] -2% | outcome [5] | outcome [6] | outcome [7] | outcome [8]
active: growth inhibition [4] 89%

CCCCCCc1cnc2nc(N)nc(N)c2c1C
inactive: growth inhibition [1] 20% | inhibition [3] -8% | outcome [5] | outcome [6] | outcome [7] | outcome [8]
active: inhibition [2] 67% | growth inhibition [4] 93%

COc1ccc(CN(C)CCCc2ccc(NC(=O)c3cccc4c(=O)c5ccccc5[nH]c34)cc2)cc1OC
inactive: inhibition [3] -1% | outcome [5] | outcome [6] | outcome [7] | outcome [8]
active: growth inhibition [1] 54% | inhibition [2] 77% | growth inhibition [4] 99%

O=C(Nc1cccc(OCc2ccccc2)c1)c1ccc(CN2CCC(Cc3ccccc3)CC2)cc1
inactive: growth inhibition [1] 27% | inhibition [2] 41% | inhibition [3] 3% | outcome [5] | outcome [6] | outcome [7] | outcome [8]
active: growth inhibition [4] 100%

COc1ccc2nccc(NN=Cc3cccnc3)c2c1
inactive: inhibition [2] -1% | inhibition [3] -6% | outcome [5] | outcome [6] | outcome [7] | outcome [8]
active: growth inhibition [1] 84% | growth inhibition [4] 100%

Cc1cc(NC(=O)NCCN2CCC(NS(=O)(=O)c3ccccc3Cl)C2)c2ccccc2n1 (stereo not given)
inactive: growth inhibition [1] 43% | inhibition [2] 1% | inhibition [3] -5% | outcome [5] | outcome [6] | outcome [7] | outcome [8]
active: growth inhibition [4] 97%

CN(Cc1cccc(O)c1)C1CCN(c2cc(NC(=O)c3cccc(F)c3)ccn2)CC1
active: growth inhibition [4] 98%
inactive: growth inhibition [1] 37% | inhibition [2] -2% | inhibition [3] 0% | outcome [5] | outcome [6] | outcome [7] | outcome [8]

O=C(Nc1ccnc2ccccc12)NC1CCN(Cc2ccccc2)CC1
inactive: growth inhibition [1] 43% | inhibition [2] 18% | inhibition [3] 5% | outcome [5] | outcome [6] | outcome [7] | outcome [8]
active: growth inhibition [4] 96%

Cc1noc(C)c1-c1ccc2c(Nc3ccc(Cl)cc3)c(C(N)=O)cnc2c1
active: growth inhibition [1] 67% | growth inhibition [4] 94%
inactive: inhibition [2] 9% | inhibition [3] 7% | outcome [5] | outcome [6] | outcome [7] | outcome [8]

COc1cc(C)nc2ccc(NC(=O)Nc3ccc4nc(C)cc(OC)c4c3)cc12
active: growth inhibition [1] 83% | inhibition [2] 79% | growth inhibition [4] 102%
inactive: inhibition [3] -7% | outcome [5] | outcome [6] | outcome [7] | outcome [8]

CCOc1ccc(NC(C)=O)c(O)c1
active: growth inhibition [4] 96%
inactive: growth inhibition [1] 0% | inhibition [2] 6% | inhibition [3] -1% | outcome [5] | outcome [6] | outcome [7] | outcome [8]

Cc1ccc2c(c1)c(-c1ccccc1)c(-c1ccccc1)n2CC(O)CN1CCN(CC=Cc2ccccc2)CC1 (stereo not given)
active: growth inhibition [1] 98% | growth inhibition [4] 98%
inactive: inhibition [2] 0% | inhibition [3] 6% | outcome [5] | outcome [6] | outcome [7] | outcome [8]

N#Cc1nc2ccc(OCCN(Cc3ccccc3C(F)(F)F)c3ccc(C#N)c(C(F)(F)F)c3)cc2s1
inactive: growth inhibition [1] 47% | inhibition [2] 23% | inhibition [3] 6% | outcome [5] | outcome [6] | outcome [7] | outcome [8]
active: growth inhibition [4] 93%

O=C(NOCCCCOc1ccc(Cl)c(Cl)c1)c1ccccc1
inactive: growth inhibition [1] 1% | inhibition [2] 2% | inhibition [3] 3% | outcome [5] | outcome [6] | outcome [7] | outcome [8]
active: growth inhibition [4] 98%

O=C(Nc1cccc(-c2ccc(-c3nc4ccc(F)cc4[nH]3)cc2)c1)c1ccoc1
inactive: growth inhibition [1] 6% | inhibition [2] 39% | inhibition [3] -7% | outcome [5] | outcome [6] | outcome [7] | outcome [8]
active: growth inhibition [4] 85%

CCCNC(=O)CN1CN(c2ccccc2)C2(CCN(C(=O)c3ccc(C(C)(C)C)cc3)CC2)C1=O
inactive: inhibition [2] 0% | inhibition [3] 0% | outcome [5] | outcome [6] | outcome [7] | outcome [8]
active: growth inhibition [1] 98% | growth inhibition [4] 99%

CCCCCOc1ccc(C(=NC)N(CCCCC)CCCCC)c2ccccc12
active: growth inhibition [1] 80% | inhibition [2] 70% | growth inhibition [4] 96%
inactive: inhibition [3] 3% | outcome [5] | outcome [6] | outcome [7] | outcome [8]

Cn1cnc(CCNC(=O)c2cccc(-c3csc(-c4nc5ccccc5[nH]4)c3)c2)c1
active: growth inhibition [4] 101%
inactive: growth inhibition [1] 26% | inhibition [2] 33% | inhibition [3] 0% | outcome [5] | outcome [6] | outcome [7] | outcome [8]

CCCCCCP(=O)(COc1ccc(CCN(CC(O)COc2cccc3[nH]c(C(N)=O)cc23)CC(O)COc2cccc3[nH]c(C(N)=O)cc23)cc1)OCCCC (stereo not given)
inactive: inhibition [2] -10% | inhibition [3] 3% | outcome [5] | outcome [6] | outcome [7] | outcome [8]
active: growth inhibition [1] 97% | growth inhibition [4] 99%

COc1ccc(NCc2cccc(-c3cccc(CNCCc4ccccc4)c3)c2)cc1
active: growth inhibition [4] 96%
inactive: growth inhibition [1] 14% | inhibition [2] 41% | inhibition [3] 0% | outcome [5] | outcome [6] | outcome [7] | outcome [8]

CC(C)n1ncc2c(C(=O)N3CCCc4ccccc43)cc(-c3ccccc3)nc21
inactive: inhibition [2] 5% | inhibition [3] 2% | outcome [5] | outcome [6] | outcome [7] | outcome [8]
active: growth inhibition [1] 82% | growth inhibition [4] 100%

COc1cccc(NC(=O)Nc2c(-c3cccc(C(F)(F)F)c3)c(C(F)(F)F)nn2C)c1
active: growth inhibition [4] 93%
inactive: growth inhibition [1] 30% | inhibition [2] 2% | inhibition [3] 7% | outcome [5] | outcome [6] | outcome [7] | outcome [8]

CC(=O)Nc1ccc2[nH]cc(C3CCN(CC4CCN(C(=O)/C=C/c5ccc(Cl)c(Cl)c5)CC4)CC3)c2n1
active: growth inhibition [1] 99% | growth inhibition [4] 100%
inactive: inhibition [2] 21% | inhibition [3] -2% | outcome [5] | outcome [6] | outcome [7] | outcome [8]

Cc1cc(N(C)C)nc(Nc2ccc(NC(=O)C(C)Oc3ccccc3)cc2)n1 (stereo not given)
inactive: growth inhibition [1] 30% | inhibition [2] 2% | inhibition [3] -1% | outcome [5] | outcome [6] | outcome [7] | outcome [8]
active: growth inhibition [4] 98%

COCCCNC(=O)C1CCN(C(c2ccc(Cl)cc2)c2ccc(Cl)cc2)CC1
active: growth inhibition [1] 63% | growth inhibition [4] 91%
inactive: inhibition [2] 5% | inhibition [3] 0% | outcome [5] | outcome [6] | outcome [7] | outcome [8]

CCCC(=O)Nc1ccc(Nc2nc(C)cc(N3CCCC3)n2)cc1
inactive: growth inhibition [1] 46% | inhibition [2] 31% | inhibition [3] 4% | outcome [5] | outcome [6] | outcome [7] | outcome [8]
active: growth inhibition [4] 100%

Cc1[nH]c(C)c(-c2ccc(-c3ccc(C#N)cc3)nc2)c(=O)c1Br
active: growth inhibition [1] 87% | growth inhibition [4] 97%
inactive: inhibition [2] 5% | inhibition [3] 7% | outcome [5] | outcome [6] | outcome [7] | outcome [8]

Cn1cc(C(=O)Nc2cccc(-c3cccc(-c4nc5ccc(F)cc5[nH]4)c3)c2)n(C)c1=O
active: growth inhibition [1] 50% | growth inhibition [4] 98%
inactive: inhibition [2] 15% | inhibition [3] -1% | outcome [5] | outcome [6] | outcome [7] | outcome [8]

O=C(NCCN1CCOCC1)c1ccc(N2CCC(Oc3ccc4ccccc4c3)CC2)nc1
inactive: growth inhibition [1] 30% | inhibition [2] 1% | inhibition [3] -3% | outcome [5] | outcome [6] | outcome [7] | outcome [8]
active: growth inhibition [4] 92%

CNCCNCc1ccc(-c2ccc(-c3nc4c(C)cccc4[nH]3)s2)cc1
inactive: growth inhibition [1] 26% | inhibition [2] 16% | inhibition [3] 5% | outcome [5] | outcome [6] | outcome [7] | outcome [8]
active: growth inhibition [4] 97%

CC(C)NCc1ccc(-c2cccc(CN3CCC(c4ccccc4)CC3)c2)c(C(=O)NCC2CCCCC2)c1
active: growth inhibition [1] 76% | growth inhibition [4] 98%
inactive: inhibition [2] 42% | inhibition [3] -5% | outcome [5] | outcome [6] | outcome [7] | outcome [8]

COc1ccc2nccc([C@@H](O)CN3CCC(NC(=O)/C=C/c4ccc(Cl)c(C(F)(F)F)c4)CC3)c2c1
inactive: inhibition [2] 11% | inhibition [3] -4% | outcome [5] | outcome [6] | outcome [7] | outcome [8]
active: growth inhibition [1] 89% | growth inhibition [4] 102%

O=C(Nc1ccc([N+](=O)[O-])cc1)c1nn(-c2ccccc2)cc1N=Cc1cccc(O)c1
active: growth inhibition [4] 98%
inactive: growth inhibition [1] 37% | inhibition [2] 10% | inhibition [3] -5% | outcome [5] | outcome [6] | outcome [7] | outcome [8]

Cc1cnc(NC(=O)c2cn(-c3ccccc3)nc2-c2cccs2)s1
inactive: growth inhibition [1] 1% | inhibition [2] -5% | inhibition [3] -1% | outcome [5] | outcome [6] | outcome [7] | outcome [8]
active: growth inhibition [4] 91%

Cc1ncc([N+](=O)[O-])n1CCOC(=O)NC(NCC1COc2ccccc2O1)C(Cl)(Cl)Cl (stereo not given)
active: growth inhibition [1] 78% | growth inhibition [4] 101%
inactive: inhibition [2] -9% | inhibition [3] -4% | outcome [5] | outcome [6] | outcome [7] | outcome [8]

CC(C)C(NC(=O)c1c(F)cccc1F)C(=O)Nc1ccc(Cc2nc3ccccc3s2)cc1 (stereo not given)
inactive: inhibition [2] 0% | inhibition [3] 6% | outcome [5] | outcome [6] | outcome [7] | outcome [8]
active: growth inhibition [1] 55% | growth inhibition [4] 86%

CC(C)Nc1cc(C(=O)N[C@@H](Cc2ccccc2)[C@H](O)CNCc2cccc(C(F)(F)F)c2)c(F)c(N2CCCCS2(=O)=O)c1
active: growth inhibition [1] 78% | growth inhibition [4] 93%
inactive: inhibition [2] -5% | inhibition [3] -2% | outcome [5] | outcome [6] | outcome [7] | outcome [8]
